Results as given in ChEMBL document CHEMBL4513216, “Probing the Open Global Health Chemical Diversity Library for Multistage-Active Starting Points for Next-Generation Antimalarials” (ACS Infect Dis, 2020).
Screen size: about 69,000 compounds; about 8,600 (12%) showed an effect of 50% or more. The entries come from a sample that favours strong results as a whole.

tested on: Plasmodium berghei; assay: Screen against P. berghei liver stage (PbLuc), transformed with Luciferase, at 10uM; format: functional, HepG2; details: tested at 10 uM

Row | Structure (SMILES) | INHIBITION
1 | COc1c(NS(=O)(=O)c2ccc(F)c(C)c2)c(C)nn1C | 29.6%
2 | CCN(C)C(=O)c1ccc(N(C)Cc2cc(-c3ccncc3)no2)nc1 | 5.17%
3 | Cc1ncc(CN(C)Cc2nc3cc(Cl)ccc3n2C)s1 | 74%
4 | Cc1nc(C)c(S(=O)(=O)NC(=O)c2ccsc2)s1 | 21.8%
5 | CN(C)CCO[C@H]1CN(C(=O)c2ccc[nH]2)[C@@H]2COC[C@H]12 | 7.65%
6 | CCN1CCCC1CNCc1cc2ccccc2[nH]c1=O (stereo not drawn) | -61.5%
7 | O=C(NCCOc1ncc(Cl)cc1Cl)c1ccncc1 | 39.5%
8 | COC(=O)c1cc2n(n1)CCN(C(=O)c1csc(CN(C)C)n1)C2 | -4.96%
9 | COc1ccc(C(C)NCc2cnnn2C)cc1F (stereo not drawn) | 36.6%
10 | c1cnc(N2CCO[C@H]3CN(CC4CC4)C[C@H]32)nc1 | 35.2%
11 | c1coc(CN2CCO[C@@]3(CCC[C@@H]3COCc3nccs3)C2)c1 | 53.2%
12 | CN(C)C[C@@H]1CN(C(=O)CCC2CCCC2)C[C@@H]1CO | 28.2%
13 | CC(C)COCc1cncc2c1CCN(Cc1cnn(C)c1)C2 | 71.8%
14 | Cc1cccnc1NC(=O)c1ccc(F)c(S(=O)(=O)N2CCC2)c1 | 13.3%
15 | c1cncc(OCc2n[nH]c3c2CN(Cc2cccs2)C3)c1 | 51.2%
16 | CCC=C(C)C(=O)N1CSCC1C(=O)N(C)CCc1ccncc1 (stereo not drawn) | -16.7%
17 | Cc1cc(NCCc2c(C)n[nH]c2C)nc(-c2cccnc2)n1 | 16.69%
18 | O=C(CN1C[C@@H]2CC[C@H]1CN(Cc1ccccn1)C2)NCc1cccs1 | 51.1%
19 | COc1ccc(-c2n[nH]cc2CNC2CCN(C3CC3)CC2)cc1 | -39.6%
20 | CCCc1cc(C(=O)N(Cc2cccnc2)C2CCCCC2)[nH]n1 | -9.87%
21 | Cn1c(=O)[nH]c(=O)n2c(CC(=O)Nc3ccccc3)cnc12 | 32.5%
22 | CC1c2ncc(CNC(=O)C3CC3)n2CCN1Cc1cccnc1 (stereo not drawn) | -5.31%
23 | O=C(CC1CC1)N[C@@H]1CN(C(=O)c2ccoc2)C[C@@H]2CCCO[C@@H]21 | 71.1%

Row | Structure (SMILES) | INHIBITION
24 | O=C(O)c1ccn(-c2ccccc2NS(=O)(=O)c2cccc(F)c2)n1 | 30.3%
25 | Cc1cccnc1Nc1nccc(C2CN(CC(N)=O)C2)n1 | -4.51%
26 | CS(=O)(=O)N1C[C@H]2CC[C@@H](C1)N(C(=O)CCc1ccsc1)C2 | -34.8%
27 | CCCC(C#N)NC(=O)c1cc(Br)c2c(c1)OCCO2 (stereo not drawn) | 60.5%
28 | CC(=O)NCCNC(=O)C1(N2CCCCC2)Cc2ccccc2C1 | -46.4%
29 | CCCNc1ncc(CN2C[C@@H]3CC[C@H]2CN(C2CCOCC2)C3)cn1 | 1.98%
30 | O=c1[nH]c(NCCO)nc2c1C1(CCCC1)Cc1ccccc1-2 | 62.3%
31 | COc1c(CNC2CCc3cc(F)ccc32)c(C)nn1C (stereo not drawn) | 35.8%
32 | CN(C)S(=O)(=O)N1C[C@H]2CCC[C@@]2(COCC2CC2)C1 | 63%
33 | O=C(C1=CCCC1)N1CCC[C@]2(C[C@@H](OCc3ccncc3)CO2)C1 | -9.67%
34 | CCOCC(=O)N1CCC2(CC1)COC(COCc1ccccn1)C2 (stereo not drawn) | -13%
35 | CCOc1ccc2oc(-c3cn(C)nc3C)c(O)c(=O)c2c1 | 25.9%
36 | O=C(CC1CCCC1)N1C[C@H](OCc2ccncc2)[C@H]2OCCC[C@H]21 | -32%
37 | Cc1ccc([C@@H]2CN(S(=O)(=O)c3ccccc3)C[C@H]2N(C)C)cc1 | 0.818%
38 | CN(Cc1ccc(-n2cccn2)cc1)c1cc(N)nc(N)n1 | 82.2%
39 | N#Cc1cc(F)c(NCCc2ccc(F)cc2)c(F)c1 | 23.9%
40 | Cc1cc(C(=O)N2C[C@@H]3OCCN(CCN4CCCC4)[C@@H]3C2)c(C)o1 | 32.2%
41 | COCCCNC(=O)CN(C)C(=O)c1ccc(-n2cccc2)cc1O | 39.25%
42 | O=C(Nc1ccccc1)N1CC(C(=O)N2CCCC2)C2(CCOCC2)C1 (stereo not drawn) | -9.71%
43 | COc1ccc(C(=O)Nc2cc(CC(C)C)nn2C)cc1 | 22.3%
44 | O=C(CCn1nc(-c2cccs2)oc1=O)Nc1cccc(F)c1 | 31.9%
45 | CC(C)(C)C(=O)Cn1nc(C2CC2)cc(C(F)(F)F)c1=O | 77.6%
46 | CCN1CCCC1CNC(=O)CCSc1ccc2c(c1)OCCO2 (stereo not drawn) | 38.5%

Row | Structure (SMILES) | INHIBITION
47 | O=C1CCC2(CCCN(c3ncc(F)cn3)CC2)N1Cc1ccccc1 (stereo not drawn) | -2.17%
48 | CN1CCC(c2cncc(-c3cccc(Cl)c3)n2)CC1 | 19.6%
49 | Cc1cccc(COC[C@@H]2CC[C@H]3[C@H](CCN3C(=O)CC3CC3)O2)n1 | 24.1%
50 | NC(=O)COc1cccc(C(=O)N2CCCC(n3cccn3)C2)c1 (stereo not drawn) | 20.1%
51 | COCC1CN(c2ncc(F)cn2)Cc2cnn(C)c21 (stereo not drawn) | 19.6%
52 | Cn1c(CCNc2nccnc2C#N)nc2ccc(F)cc21 | 67.3%
53 | NC(=O)C1CCN(C(=O)c2cccc(OCc3cscn3)c2)CC1 | 17.8%
54 | CCOCC(=O)N(C)Cc1nc(C(F)(F)F)cs1 | 9.52%
55 | COc1cccc(CC2(C(=O)O)CCN(c3ccc(Cl)cn3)CC2)c1 | 30.8%
56 | Cc1ccccc1C(=O)NC1CCN(Cc2ncc(C(C)(C)C)o2)CC1 | 66.1%
57 | CN1CCN(S(=O)(=O)c2ccc(C(=O)N3CC[C@@H](O)C3)cc2)CC1=O | 1.41%
58 | Cn1cnc2c1CCN(Cc1noc(-c3ccccc3)n1)C2 | 43.7%
59 | COc1cc(N2CCC(c3nccn3Cc3ccccn3)CC2)ncn1 | 8.97%
60 | CCC1=N[C@@]2(CC[C@@H]3CN(CC(C)C)C[C@@H]32)C(=O)N1 | 24.9%
61 | Cc1cc2c(=O)n3c(nc2s1)CCN(C(=O)c1cn(C)nc1C)CC3 | 14.7%
62 | COc1c(C2CCCN2C(=O)c2cnc(C)cn2)c(C)nn1C (stereo not drawn) | -14.7%
63 | Cc1cc(C(F)(F)F)nn1CC(C)C(=O)Nc1cccnc1 (stereo not drawn) | 15.1%
64 | Cc1cc2c(=O)n3c(nc2s1)CCN(Cc1cncn1C)CC3 | 5.11%
65 | CC(C)(C)c1cnc(CN2CCC(NC(=O)C3CCOCC3)CC2)o1 | 30.8%
66 | CCS(=O)(=O)N1Cc2ncn(CC3CC3)c2C(COC)C1 (stereo not drawn) | 11.5%
67 | CN1CCO[C@H]2CN(S(=O)(=O)c3ccc(C#N)cc3)C[C@H]21 | 5.63%
68 | COc1ccccc1OCC(=O)NS(=O)(=O)c1ccc(Cl)cc1F | 29.5%
